# Screening data (PubChem)
# Shown are actives, neighbours in structure and some others; about 13% of the full set was active somewhere.
# Lassa entry inh – blocks Lassa virus binding to or entry into cells. Lassa virus pseudotype entry inhibition, cell reporter. Potency, µM (titrated, usually from 37.9 µM), without a hit: at the top dose activity change, negative = inhibition, actives largely listed as inhibitors. 300,000 compounds, 1.2% hits. AID 540256; calls by dose curve; tested in HEK293 cells; also: potency is read from the fitted curve at half-maximal effect; % is scaled to controls: 0 for no effect and ±100 for the full control effect; nearly all actives have a fitted effect of over 50% in size
# Marburg entry inh – blocks Marburg virus binding to or entry into cells; Marburg virus pseudotyped entry inhibition, cell reporter; Potency, µM (top dose mostly 37.8 µM), inactives show top-dose activity change, negative = inhibition, usual class: inhibitors; 300,000 compounds, 1.8% hits; AID 540276; calls by dose curve; tested in HEK293 cells; also: potency is read from the fitted curve at half-maximal effect; % is scaled to controls: 0 for no effect and ±100 for the full control effect
# HCV inh – inhibitors of hepatitis C virus infection; Huh7.5.1 HCVcc-Cre infection, luciferase reporter, 44 h; Potency, µM (doses to about 41.8 µM), for the others: top-dose activity change, negative = inhibition, hits mostly inhibitors; 340,000 compounds, 3.4% hits; AID 651820; active = well fitted inhibition curve with a large enough effect; inconclusive = small, poorly fitted or top-dose-only effect, or another doubt; inactive = no such curve, though single readings can be large or run the other way; also: potency is read from the fitted curve at half-maximal effect; % is scaled to controls: 0 for no effect and ±100 for the full control effect
#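 Seed cells (1,000/well) for 4 h; treat with compound and infect with HCVcc-Cre, moi about 0.5. Incubate 44 h, then detect luciferase activity.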
# Cycloheximide cs – counter-screen hit for Shiga toxin inhibitors, cycloheximide; AID 2314; max response, %; cell reporter, cycloheximide protein synthesis inhibition counterscreen; 300,000 compounds, 12% hits; in the data active = max response mostly above about 13%, no sharp cut-off; inactive = mostly below about 14%; also: read at 38.3 µM for the half of the compounds with a filed dose; 0% is about no effect
# Shiga toxin inh – Shiga toxin inhibition. 290,000 compounds, 9.2% hits. Vero cells, Shiga toxin protein synthesis inhibition reporter. inhibition, % at 38.7 µM; in the data active = inhibition mostly above about 28%, no sharp cut-off; inactive = mostly below about 43%; also: 0% is about no effect
# FMDV inh – blocks foot and mouth disease virus. 410,000 compounds, 1.2% hits. AID 1159524. Potency, µM (highest dose often 57.9 µM), without a hit: top-dose activity change, negative = inhibition, actives largely listed as inhibitors. FMDV antiviral cell-based qHTS; calls by dose curve; tested in HEK293T cells; also: read-out not given here; potency is read from the fitted curve at half-maximal effect; % is scaled to controls: 0 for no effect and ±100 for the full control effect; nearly all actives have a fitted effect of over 45% in size
# Starred values were filed as active, the others as inactive; ? = inconclusive; nt = no result shown; [ ] = another dose, or the depositor's remark.
SMILES,Lassa entry inh,Marburg entry inh,HCV inh,Cycloheximide cs,Shiga toxin inh,FMDV inh
CCOCCCn1c(=N)c(C(=O)NCc2ccc3c(c2)OCO3)cc2c(=O)n3cccc(C)c3nc21,?,5.17µM*,0.9%,-2.5,-3.0,-14.8%
O=C(Cc1ccc(Cl)cc1)Nc1ccc(Br)cn1,nt,nt,-17.4%,35.8*,71.9*,10.6%
Cc1ccc(N2C(=O)[C@@H]3[C@H](C2=O)C2c4ccccc4C=CN2[C@@H]3C(=O)c2ccco2)cc1 (some centres undefined),-4.8%,-18.9%,3.4%,19.8,29.0*,10.5%
CN(Cc1cc2ccccc2[nH]c1=O)S(=O)(=O)c1ccccc1,?,25.2%,6.9%,19.0*,33.3,2.1%
O=C1[C@@H]2CSC(c3ccc(F)cc3)N2C(=O)N1c1ccc(Cl)cc1 (some centres undefined),-4.6%[46.1 µM],-22.7%[46.1 µM],nt,nt,nt,-9.7%
CC(C)(C)CC(C)(C)NC(=O)c1ccccc1,?,-3.7%[46.1 µM],2.5%,-2.5,14.1,63.3%
CC1CCC(C(C)C)C(OCC(O)CN2CCCC(C)C2)C1 (centres undefined),5.62µM*,?,?,0.9,12.2,?
C[C@H](CO)N1C[C@H](C)[C@@H](CN(C)S(=O)(=O)c2ccccc2)Oc2ccc(NC(=O)C3CCCCC3)cc2C1=O,nt,nt,?,nt,nt,-12.4%
Cc1cc(C)nc(NC2=NCCN2C(=O)NC2CCCCC2)n1,-13.9%,-17.5%,0.0%,5.1,-19.8,-13.7%
O=C(OCc1ccccc1Cl)c1ccc(-c2nnn(Cc3ccccc3Cl)n2)cc1,-7.8%[46.1 µM],-12.3%[46.1 µM],nt,nt,nt,-5.9%
Cc1ccc(/C=N/NC(=O)NC23CC4CC(CC(C4)C2)C3)o1,-25.5%,-16.4%,19.9%,28.5*,149.5*,21.4%
CCCCc1c(-c2ccccc2)ncn1CCc1ccccc1OC,nt,nt,nt,nt,nt,25.1µM*
Cc1ccc(OCC(=O)NCCO)c(Br)c1,2.4%,-7.0%[46.1 µM],19.1%,30.7*,29.2,49.1%
COc1ccc(-[n+]2c(-c3ccccc3)cc(-c3ccccc3)cc2-c2ccccc2)cc1,nt,nt,?,nt,nt,3.16µM*
OCCN(CCO)c1ccc(C(c2ccccc2Cl)c2ccc(N(CCO)CCO)cc2Cl)c(Cl)c1,11.2µM*,-27.1%,?,1.2,-1.5,39.8µM*
CCOC(=O)N1CCN(c2nc(-c3ccc(OC)cc3)no2)CC1,-6.1%,8.8%,12.6µM*,26.0*,62.0*,2.6%
CCCCn1c(N)c(N(CCOC)C(=O)C2CCN(C(=O)c3ccc(Cl)cc3)CC2)c(=O)[nH]c1=O,6.1%[46.1 µM],19.2%,8.4%,nt,nt,-20.6%
Cc1ccc(C=C2C(=O)c3ccccc3C2=O)s1,6.1%,-1.4%,10.4%,55.9*,45.1*,50.2%
Cc1ccc(NC(=O)Cn2cc3c(n2)CCCC3)c(Cl)c1,-0.5%[46.1 µM],21.1%[46.1 µM],nt,nt,nt,-4.3%
COc1ccc(-c2cc3c(=O)n(CC(=O)NCCCN4CCC(Cc5ccccc5)CC4)ncn3n2)cc1,nt,nt,?,23.0*,45.3*,0.0%
O=C(COc1ccc(F)cc1)Nc1nc(-c2ccccn2)cs1,5.5%,-5.6%,?,nt,nt,-16.4%
CN(C)c1cnn(-c2ccccc2)c(=O)c1Cl,17.6%,?,8.2%,43.3*,146.2*,25.7%
COc1ccc(N=c2sc3ccccc3n2C)cc1,?,-14.4%,-25.9%,40.9*,50.5,nt
CCOc1ccc(N2C(=O)CC(NCc3ccc(S(N)(=O)=O)cc3)C2=O)cc1 (centres undefined),nt,nt,8.9%,-1.4,-13.5,-11.9%
Cc1nn2cc(-c3ccccc3)nc2[nH]c1=O,11.5%,3.8%,6.1%,12.1,20.9,0.0%
CN(Cc1ccc(Cl)c(Cl)c1)C(=O)c1[nH]c(C(F)(F)F)nc1-c1ccccc1,nt,nt,nt,nt,nt,-5.7%
COc1ccccc1N1C(=O)NC(=O)/C(=C/c2ccc3c4c(cccc24)CC3)C1=O,-1.2%,7.4%,10.4%,17.5*,33.2,?
NC(=O)C1CCN(C(=O)CSc2nc3ccccc3s2)CC1,10.4%,21.9%,-0.4%,1.4,-4.2,31.0%
CCN(CC)C(=O)c1cccc(NC(=O)c2cc(C3CC3)nc3c2cnn3C(C)C)c1,nt,nt,7.08µM*,nt,nt,-22.1%
CSCC[C@H](NC(=O)C1CCN(C(=O)[C@@H](N)Cc2ccccc2)CC1)C(=O)O,nt,nt,-1.8%,2.3,-5.9,?
